According to PubChem BioAssay (NCATS):
Values without a mark were called inactive. For some of these results: Entries with a potency or affinity are not part of this list. Activity calls are given as the source filed them. How the calls were made is not given here.

Legend:
[1] = Ebola virus entry assay, green fluorescence channel
[2] = Ebola virus entry assay, blue channel fluorescence
[3] = Ebola virus entry assay, green channel fluorescence
Wherever efficacy is given: 0% is about no effect.

SMILES | efficacy [1] [%] | outcome [2] | outcome [3] | AC50 [2]
CCOC(=O)c1ccc(O)c(O)c1 | -26.2 | inactive | inactive | –
CC(=O)OCC(=O)[C@@]1(OC(C)=O)[C@@H](C)C[C@H]2[C@@H]3C[C@H](F)C4=CC(=O)C=C[C@]4(C)[C@@]3(F)[C@@H](O)C[C@@]21C | 58.7 | inactive | – | –
COc1ccc(-c2ccc3cc(C(=O)O)ccc3c2)cc1C12CC3CC(CC(C3)C1)C2 | 13 | inactive | inactive | –
CC(=O)Nc1ccc(OCC(O)CNC(C)C)cc1 (centres undefined) | -28.6 | inactive | inactive | –
CCCCOC(=O)c1ccc(O)cc1 | -26.2 | inactive | inactive | –
CC(=O)Oc1cccc(O)c1 | -10.5 | inactive | inactive | –
Cc1cc(O)c2ccccc2c1O | 13.4 | inactive | inactive | –
C[n+]1c2cc(N)ccc2cc2ccc(N)cc21 (tested in a mixture with another compound) | 129 | – | – | –
O=C(O)/C=C(\CC(=O)O)C(=O)O | -11 | inactive | inactive | –
CN1C(C(=O)Nc2ccccn2)=C(O)c2sccc2S1(=O)=O | -30.7 | inactive | – | –
COc1cc(NS(=O)(=O)c2ccc(N)cc2)nc(C)n1 | -19.1 | inactive | inactive | –
CCN(CC)CCOC(=O)c1ccc(N)cc1 | -27.3 | – | – | –
O=S(=O)(O)c1cc(I)c(O)c2ncccc12 | 29.1 | inactive | inactive | –
CCCCC(CC)CN1CN(CC(CC)CCCC)CC(C)(N)C1 (centres undefined) | -31.6 | – | – | –
C[N+]1(C)[C@@H]2CC(OC(=O)[C@H](CO)c3ccccc3)C[C@H]1[C@@H]1O[C@@H]12 (some centres undefined) | 12.9 | inactive | inactive | –
O=C(O)CN1C(=O)c2cccc3cccc(c23)C1=O | 11.9 | inactive | inactive | –
Cc1cc(C(C#N)c2ccc(Cl)cc2)c(Cl)cc1NC(=O)c1cc(I)cc(I)c1O (centres undefined) | -32.3 | inactive | – | –
CN[C@@H]1[C@@H](O)[C@@H](O[C@@H]2[C@H](O)[C@H](O[C@H]3OC(CN)=CC[C@H]3N)[C@@H](N)C[C@H]2N)OCC1(C)O (some centres undefined) | -7.04 | inactive | inactive | –
CCOc1ccccc1OCC1CNCCO1 (centres undefined) | 47.7 | inactive | – | –
Cc1c(C)c2c(c(C)c1O)CCC(C)(COc1ccc(CC3SC(=O)NC3=O)cc1)O2 (centres undefined) | 35.5 | inactive | – | –
O=C(O)Cc1ccc(-c2ccccc2)cc1 | 14.2 | inactive | inactive | –
COC(=O)N/N=C/c1c[n+]([O-])c2ccccc2[n+]1[O-] | 35 | inactive | – | –
CC(C)NCC(O)c1cc(O)cc(O)c1 (centres undefined) | 56.8 | inactive | – | –
COc1cccc([C@@]2(O)CCCC[C@@H]2CN(C)C)c1 | -12.5 | inactive | inactive | –
O=C(NCC(O)CO)c1c(I)c(C(=O)NCC(O)CO)c(I)c(N(CCO)C(=O)CO)c1I (centres undefined) | 35.5 | inactive | – | –
Cc1cc(CC(=O)O)c(C)n1-c1ccc(Cl)cc1 | 41.9 | inactive | – | –
O=C(O)CCCCC1CCSS1 (centres undefined) | -16.3 | inactive | inactive | –

SMILES | efficacy [1] [%] | outcome [2] | outcome [3] | AC50 [2]
CC(=O)O[C@]1(C(C)=O)CC[C@H]2[C@@H]3C[C@H](C)C4=CC(=O)CC[C@]4(C)[C@H]3CC[C@@]21C | 38.2 | inactive | – | –
CCc1cc(S(=O)(=O)O)c2cc(C(C)C)cccc1-2 | 18.8 | inactive | inactive | –
Cc1cc2nc3c(=O)[nH]c(=O)nc-3n(C[C@H](O)[C@H](O)[C@H](O)CO)c2cc1C | 67.6 | inactive | – | –
N[C@@H](CCC(=O)N[C@@H](CS)C(=O)NCC(=O)O)C(=O)O | -20.9 | inactive | – | –
COC(=O)c1cc(Cl)c(NC(C)=O)cc1OC | -16.3 | inactive | inactive | –
CNCCCCOc1ccccc1Cc1ccccc1 | 68.3 | – | – | 5.62 µM (active)
COCCOC(=O)C1=C(C)NC(C)=C(C(=O)OC(C)C)C1c1cccc([N+](=O)[O-])c1 (centres undefined) | 27.1 | inactive | – | –
COc1ccc(C2C(=O)c3ccccc3C2=O)cc1 | -26.8 | inactive | inactive | –
O=C(C1CCCCC1)N1CC(=O)N2CCCc3ccccc3C2C1 (centres undefined) | 76.1 | inactive | – | –
O=C(N/N=C/c1ccccc1O)c1ccncc1 | 66.8 | inactive | – | –
O=C(O)CCc1nc2ccccc2[nH]1 | -21.2 | inactive | inactive | –
CN1Cc2cc(C(=O)N3CCC(C4CCNCC4)CC3)ccc2NC(CC(=O)O)C1=O (centres undefined) | 57.9 | inactive | – | –
COc1ccc2cccc(CCNC(C)=O)c2c1 | -16.7 | inactive | inactive | –
COP(=S)(OC)Oc1cc(Cl)c(Cl)cc1Cl | -14 | inactive | inactive | –
NCCCC[C@H](N[C@@H](CCc1ccccc1)C(=O)O)C(=O)N1CCC[C@H]1C(=O)O | -19.4 | inactive | inactive | –
CO[C@@H]1[C@@H](OC(N)=O)[C@@H](O)[C@H](Oc2ccc3c(O)c(NC(=O)c4ccc(O)c(CC=C(C)C)c4)c(=O)oc3c2C)OC1(C)C | 15.5 | inactive | inactive | –
CC(N=C(NC#N)Nc1ccncc1)C(C)(C)C (centres undefined) | -23.2 | inactive | inactive | –
O=C(OOC(=O)c1ccccc1)c1ccccc1 | -19.5 | inactive | inactive | –
OC[C@@H](O)[C@@H](O[C@@H]1O[C@H](CO)[C@H](O)[C@H](O)[C@H]1O)[C@H](O)[C@@H](O)CO | -17.2 | inactive | inactive | –
CCCN1CCCC[C@H]1C(=O)Nc1c(C)cccc1C | 17.3 | inactive | inactive | –
O=C(O)Cn1cnnn1 | 14.2 | inactive | inactive | –
O=S(=O)(O)c1ccc(O)cc1 | 20.2 | inactive | inactive | –
COC(=O)c1ccc(NC(C)=O)cc1OC | 15.6 | inactive | inactive | –
CC(=O)c1ccc(OCC(=O)N2CCCCC2)cc1 | -14.3 | inactive | inactive | –
COc1ccc2cc1Oc1cc3c(cc1OC)CC[N+](C)(C)[C@H]3Cc1ccc(cc1)Oc1c(OC)c(OC)cc3c1[C@@H](C2)[N+](C)(C)CC3 | -25.2 | inactive | inactive | –
O=C(O)c1ccccc1OP(=O)(O)O | 11.4 | inactive | inactive | –
O=C(O)c1c(O)c(-c2ccccc2)nc2ccccc12 | 18 | inactive | inactive | –

SMILES | efficacy [1] [%] | outcome [2] | outcome [3] | AC50 [2]
O=C(O)[C@@H](O)[C@H](O)[C@H](O)[C@@H](O)C(=O)O | -24.9 | inactive | inactive | –
COc1ccnc(CS(=O)c2nc3ccc(OC(F)F)cc3[nH]2)c1OC (centres undefined) | -31.1 | inactive | inactive | –
Clc1cccc(Cl)c1NC1=NCCN1 | -12.5 | inactive | inactive | –
Cc1oc(=O)oc1COC(=O)[C@@H]1N2C(=O)[C@@H](NC(=O)[C@H](N)c3ccccc3)[C@H]2SC1(C)C | -26.8 | inactive | inactive | –
CC(=O)c1ccc(S(=O)(=O)NC(=O)NC2CCCCC2)cc1 | -18.3 | inactive | inactive | –
FC(F)(F)c1ccccc1-n1ccnc1 | 12.1 | inactive | inactive | –
NCCCNCCSP(=O)(O)O | 18 | inactive | inactive | –
Cc1cc(=O)n(-c2ccccc2)n1C | -22 | inactive | inactive | –
Cc1ccccc1C(=O)N1CC/C(=N\OS(=O)(=O)O)c2ccc(Cl)cc21 | -25 | inactive | inactive | –
Oc1ccccc1 | 23.9 | inactive | inactive | –
Cc1cccc(C)c1NC(=O)CN(CC(=O)O)CC(=O)O | -22.8 | inactive | inactive | –
CO/N=C(/C(=O)N[C@@H]1C(=O)N2C(C(=O)[O-])=C(C[n+]3ccn4ncccc43)CS[C@H]12)c1nsc(N)n1 | 12.5 | inactive | inactive | –
CNCc1ccccc1 | -19.2 | inactive | inactive | –
CC(C)Cn1cnc2c(N)nc3ccccc3c21 | -30.7 | inactive | inactive | –
COC(=O)/C=C\C(=O)OC | 24.5 | inactive | inactive | –
O=C1CC2(CCCC2)CC(=O)N1 | -26.6 | inactive | inactive | –
CC(=O)Nc1c(I)cc(I)c(C(=O)O)c1I | -9.82 | inactive | inactive | –
Cc1cc(NS(=O)(=O)c2ccc(N)cc2)no1 | 21.6 | inactive | inactive | –
O=C1OC(CN2CCOCC2)CN1/N=C/c1ccc([N+](=O)[O-])o1 (centres undefined) | 29.1 | inactive | inactive | –
C[C@@H]1CCC[C@H](C)N1 | -7.35 | inactive | inactive | –
COc1cc(OC)nc(O[C@H](C(=O)O)C(OC)(c2ccccc2)c2ccccc2)n1 | 36.2 | inactive | inactive | –
C[C@]12C=CC(=O)C=C1[C@@H](F)C[C@@H]1[C@@H]2[C@@H](O)C[C@@]2(C)[C@H]1CC[C@]2(O)C(=O)CO | 13.6 | inactive | inactive | –
CC(C(=O)O)c1ccc2c(c1)CC(=O)c1ccccc1S2 (centres undefined) | 23.3 | inactive | inactive | –
CC(=O)OCC[N+](C)(C)C | -18 | inactive | inactive | –
C=CCn1c(=O)n([C@@H]2O[C@H](CO)[C@@H](O)[C@H]2O)c2nc(N)[nH]c(=O)c21 | -17.7 | inactive | inactive | –
